Screens (PubChem)
Most compounds without a hit are left out; they make up all but 1.5% or so of the library.
TrxR1 substrate: qHTS Assay for Substrates of Mammalian Selenoprotein Thioredoxin Reductase 1 (TrxR1): qHTS. Thioredoxin reductase 1, cytoplasmic (Rattus norvegicus), O89049. purified TrxR1 substrate turnover, NADPH consumption readout. Potency, µM (series often up to 114 µM). 390,000 tested, 0.01% active. AID 588456, 2011; note: nearly all actives have a fitted effect of over 50% in size
Target sequence (O89049 whole entry, looked up): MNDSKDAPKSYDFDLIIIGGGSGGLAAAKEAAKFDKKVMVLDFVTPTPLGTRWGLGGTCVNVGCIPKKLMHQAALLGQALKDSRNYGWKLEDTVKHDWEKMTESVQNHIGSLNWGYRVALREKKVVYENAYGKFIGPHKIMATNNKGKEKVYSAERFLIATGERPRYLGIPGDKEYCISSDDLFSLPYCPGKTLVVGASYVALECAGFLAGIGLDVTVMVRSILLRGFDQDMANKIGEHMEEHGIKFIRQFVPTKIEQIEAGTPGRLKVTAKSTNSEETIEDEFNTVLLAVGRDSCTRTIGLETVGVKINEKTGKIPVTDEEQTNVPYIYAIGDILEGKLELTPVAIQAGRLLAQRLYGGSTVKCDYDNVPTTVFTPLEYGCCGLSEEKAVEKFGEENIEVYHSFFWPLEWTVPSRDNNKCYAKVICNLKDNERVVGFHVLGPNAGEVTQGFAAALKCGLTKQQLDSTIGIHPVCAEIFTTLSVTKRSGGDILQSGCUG
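Rat TrxR1, dispensed at 90 nM, was prereduced with 400 uM NADPH (final) for 5 min at ~22 deg C, then incubated with compound 15 min before 400 uM selenite. A first-read NADPH fluorescence drop versus no-compound background flagged substrates.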
Coupling enz: qHTS Assay for Inhibitors of Fructose-1,6-bisphosphate Aldolase from Giardia Lamblia: Coupling assay counterscreen; AID 2472, 2010; coupling enzyme system counterscreen, AmpLite Red fluorescence; activity change, negative = inhibition, % at 58.2 µM, hits read low; 290,000 tested, 0.67% active; in the data active = activity change below about -30%
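Final compound at 57.5 uM, incubated 10 min at RT with coupling enzyme reagent (glyceraldehyde-3-phosphate), then 20 min with substrate and AmpLite Red detection. Fluorescence read at 525/598 nm; tests interference with the coupling assay, not aldolase inhibition.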
GALK inh: qHTS Assay for Inhibitors of Human Galactokinase (GALK) | P51570 | 270,000 tested, 0.007% active | Purified GALK, Kinase-Glo residual ATP luminescence | Potency, µM (doses to about 57.5 µM), actives largely listed as inhibitors
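Human GALK (5 nM) with 35 uM ATP and 100 uM galactose in 20 mM HEPES pH 8.0, 5 mM MgCl2, 60 mM NaCl, 1 mM DTT, 0.01% BSA. After 1 h at room temperature, leftover ATP was read by Kinase-Glo Plus luminescence.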
USP1-UAF1 inh: Inhibitors of USP1/UAF1: Primary Screen. recombinant USP1/UAF1, Ub-Rhodamine cleavage fluorescence. Potency, µM (top dose mostly 57.1 µM), usual class: inhibitors. 390,000 tested, 0.23% active; note: nearly all actives have a fitted effect of over 60% in size
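In this screen, compounds sit with the deubiquitinase complex (1nM) for 15 min at room temperature before Ub-Rho is added at 150nM final. Fluorescence rise is then followed for 6 reads every 60 seconds.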
TrxR1 inh: qHTS Assay for Inhibitors of Mammalian Selenoprotein Thioredoxin Reductase 1 (TrxR1): qHTS; Thioredoxin reductase 1, cytoplasmic (Rattus norvegicus), O89049; recombinant rTrxR1, NADPH fluorescence consumption, selenite substrate; Potency, µM (highest dose often 114 µM), usual class: inhibitors; 390,000 tested, 1% active; AID 588453, 2011; note: nearly all actives have a fitted effect of over 65% in size
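Rat TrxR1 (90 nM in the dispensed reagent) was pre-reduced with 400 uM NADPH for 5 min at room temperature, then incubated with compound for 15 min. After 400 uM selenite was added, NADPH fluorescence (Ex 340/Em 450 nm) was followed for 8 min.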
Of the large screens only hits and unclear results are named; the others gave an inactive call; ! = a repeat was not active. Unless noted, calls come from the whole dose curve; as a rule, active = well fitted curve in the direction sought with a large enough effect; inconclusive = small, poorly fitted or top-dose-only effect, or another doubt; inactive = no such curve, though single readings can be large; an effect the other way counts as inactive or inconclusive.

CC1(C)Cc2ccccc2C2=C(C(=O)N3CCCCCC3)C(=O)C(=O)N21	Coupling enz -42
Cc1cc(N2CCOCC2)nc2ccc(NC(=O)CCC(=O)N3CCCCC3)cc12	none
O=C(NCc1ccco1)c1ccc2c(c1)C(=O)c1ccccc1-2	TrxR1 inh 20µM
CCN(CC)CCCN1C=C2C(=O)C(C)(OC(=O)CCC(=O)OC)C(=O)C(Br)=C2C=C1c1ccc(OC)cc1 (stereo not given)	USP1-UAF1 inh inconclusive (no result: GALK inh)
COCc1[nH]nc2c1C(c1c(F)cccc1Cl)C(C#N)=C(N)O2 (stereo not given)	Coupling enz -39
CS(=O)(=O)c1ccc(C(=O)OCc2nnc(-c3ccc(Cl)cc3)o2)cc1[N+](=O)[O-]	TrxR1 inh 1.8µM
O=C(c1ccc(O)cc1)c1ccc(O)cc1O	none
O=S(=O)(/N=C(/Nc1ccccc1F)c1ccccc1)c1ccccc1	none
COc1cc(C=C2C(=O)c3ccccc3C2=O)ccc1O	none
Cc1cc(C)cc(N2C(=O)CC(Sc3nnnn3-c3ccccc3)C2=O)c1 (stereo not given)	TrxR1 inh 11.2µM (no result: Coupling enz)
Cc1ccc(C)c(NC(=S)Nc2cccnc2)c1	TrxR1 inh inconclusive
O=S(=O)(Nc1cccc2cccnc12)c1ccccc1	Coupling enz -39.1!
COc1cc(/C=C2/C(=O)ON=C2c2ccccc2)ccc1O	TrxR1 inh 13µM
O=C(NCCn1cc(SCc2ccccc2)c2ccccc21)c1c(F)cccc1F	none (no result: GALK inh)
O=C1C=CC(=O)C(C2=C3C(=O)N(CCc4ccccc4)CC(=O)N3CCC2)=C1	Coupling enz -55, TrxR1 inh 3.2µM
O=C(C1CCCO1)N1CCN(Cc2c(O)ccc3ccccc23)CC1 (stereo not given)	TrxR1 inh 7.08µM
Oc1ccc(N=Cc2ccc(-c3cccs3)s2)cc1	Coupling enz -51, USP1-UAF1 inh 13µM
CCOC(=O)N1CCN(Cc2ccc(O)c3ncccc23)CC1	TrxR1 inh 12.6µM
CCOc1ccc(C2C3=C(CCCC3=O)Nc3ccc4ncccc4c32)cc1 (stereo not given)	TrxR1 inh inconclusive
CCCCc1nc(NCCNC(=O)c2ccccc2)c(C#N)c2c1CSC(C)(C)C2	none
COC(=O)[C@H](CO)NS(=O)(=O)c1ccc(C)cc1	none (no result: Coupling enz, GALK inh)
Cc1cc(N(C)C)cc(C)c1/C=C/c1ccnc2ccccc12	none (no result: Coupling enz, GALK inh, USP1-UAF1 inh)
COP(=O)(OC)c1ccc(NCc2cc(O)ccc2O)cc1	USP1-UAF1 inh inconclusive, TrxR1 inh 79.4µM (no result: Coupling enz, GALK inh)
CCS(=O)(=O)NCc1ccc2[nH]c3c(c2c1)CCCC3	Coupling enz -44.2 (no result: TrxR1 substrate, USP1-UAF1 inh, TrxR1 inh)
O=C(/C=C/Sc1ccccc1)c1ccccc1	TrxR1 inh 11µM
CC1=NOC(=O)/C1=C/c1ccc(O)c(Br)c1	TrxR1 inh inconclusive
O=C1ON=C(c2ccccc2)/C1=C\c1ccco1	USP1-UAF1 inh inconclusive
CCCc1nc2c(sc3nc4c(cc32)COC(C)(C)C4)c(=O)n1CCN(C)C	none
O=C1CSC(=S)N1/N=C/c1ccc(O)c(O)c1O	Coupling enz -59, USP1-UAF1 inh inconclusive, TrxR1 inh inconclusive
CC(C)=NNc1nc2c(c(=O)[nH]c(=O)n2C)n1CCc1ccccc1	none
CC1(C)Cc2c(C#N)c(N3CCN(C(=O)c4ccccc4Cl)CC3)nc(-c3ccco3)c2CS1	TrxR1 inh 13µM
CC(C)(C)OC(=O)NCC12C=CC(O1)C1C(=O)N(Cc3ccccc3)C(=O)C12 (stereo not given)	TrxR1 inh inconclusive
